Measured values taken from ChEMBL document CHEMBL3988442, “University of Dundee, Small-Polar-MMV Screening Library” (2021).
Values joined by “and” are separate entries in the source; they are usually repeats but may differ in a detail not shown here. Equal entries are not always repeated. For part of these data: Entries with a potency or affinity are not part of this list.

Columns and labels:
Design in all cases: scale not given: direction of the effect not stated beside the values
[1] = biological target: Protein translocase subunit SecA (Escherichia coli (strain K12)) (UniProt P10408); experiment: Assay to Identify E. coli SecA ATPase Inhibitors; type: functional; conditions: 30 µM
[2] = biological target: T1, Ubiquitin-activating enzyme e1, putative (Leishmania donovani (strain BPK282A1)) (UniProt E9BSI1); experiment: Leishmania donovani Ubiquitin Activating Enzyme (LdE1); type: functional; conditions: 30 µM
T1 sequence (whole entry): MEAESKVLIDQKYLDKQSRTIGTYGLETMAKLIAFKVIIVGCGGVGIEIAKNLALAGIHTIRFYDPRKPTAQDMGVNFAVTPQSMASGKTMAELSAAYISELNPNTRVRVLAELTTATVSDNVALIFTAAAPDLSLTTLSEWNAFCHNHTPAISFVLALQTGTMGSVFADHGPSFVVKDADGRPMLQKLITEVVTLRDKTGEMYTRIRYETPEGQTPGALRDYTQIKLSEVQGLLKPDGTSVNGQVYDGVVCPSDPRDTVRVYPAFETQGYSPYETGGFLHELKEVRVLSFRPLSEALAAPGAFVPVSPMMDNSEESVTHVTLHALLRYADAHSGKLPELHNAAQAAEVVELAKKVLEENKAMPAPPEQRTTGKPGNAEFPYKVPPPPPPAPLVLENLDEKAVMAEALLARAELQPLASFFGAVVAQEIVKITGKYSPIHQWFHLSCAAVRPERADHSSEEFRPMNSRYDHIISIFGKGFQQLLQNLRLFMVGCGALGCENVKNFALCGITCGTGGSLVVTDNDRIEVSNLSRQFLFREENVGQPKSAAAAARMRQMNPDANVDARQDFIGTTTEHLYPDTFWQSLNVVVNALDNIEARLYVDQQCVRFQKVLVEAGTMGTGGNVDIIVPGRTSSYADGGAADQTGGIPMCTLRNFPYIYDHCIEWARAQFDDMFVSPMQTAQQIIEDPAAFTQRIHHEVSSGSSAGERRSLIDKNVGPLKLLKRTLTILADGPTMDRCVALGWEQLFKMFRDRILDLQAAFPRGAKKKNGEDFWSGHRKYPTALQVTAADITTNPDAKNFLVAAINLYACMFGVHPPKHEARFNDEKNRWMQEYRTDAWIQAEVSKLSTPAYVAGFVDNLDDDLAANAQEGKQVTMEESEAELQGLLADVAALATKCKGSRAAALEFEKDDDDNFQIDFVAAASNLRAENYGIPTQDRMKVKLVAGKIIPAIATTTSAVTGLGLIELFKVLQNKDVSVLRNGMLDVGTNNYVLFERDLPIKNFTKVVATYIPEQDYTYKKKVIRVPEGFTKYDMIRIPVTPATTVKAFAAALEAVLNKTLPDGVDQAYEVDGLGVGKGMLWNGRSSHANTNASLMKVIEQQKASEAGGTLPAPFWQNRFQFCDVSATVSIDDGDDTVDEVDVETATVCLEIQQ

[3] = biological target: AMP-activated protein kinase, AMPK (Homo sapiens) (UniProt P54646+O43741+P54619+Q9UGJ0+Q9Y478+Q13131+Q9UGI9); experiment: AMP-dependent Kinase enzyme assay. An in vitro enzyme assay that detects ADP turnover that is directly proportional to AMPK activity. This uses naive AMPK that is activated during the assay with MK-8722; type: functional; conditions: 30 µM
[4] = biological target: Sialic acid-binding Ig-like lectin 9 (Homo sapiens) (UniProt Q9Y336); experiment: Hs-Siglec9 ALPHAscreen SOP 20170721; conditions: 10 µM
Trypanosoma cruzi = experiment: Trypanosoma cruzi phosphomannomutase and mannose-1-phosphate guanylyltransferase assay; type: functional; conditions: 10 µM
[5] = biological target: T2, Arginase-2, mitochondrial (Homo sapiens) (UniProt P78540); experiment: in vitro enzyme assay to detect the production of urea directly proportional to the activity of Arginase II; type: functional; note: in the data most compounds retested in dose-response had high values
T2 sequence (whole entry): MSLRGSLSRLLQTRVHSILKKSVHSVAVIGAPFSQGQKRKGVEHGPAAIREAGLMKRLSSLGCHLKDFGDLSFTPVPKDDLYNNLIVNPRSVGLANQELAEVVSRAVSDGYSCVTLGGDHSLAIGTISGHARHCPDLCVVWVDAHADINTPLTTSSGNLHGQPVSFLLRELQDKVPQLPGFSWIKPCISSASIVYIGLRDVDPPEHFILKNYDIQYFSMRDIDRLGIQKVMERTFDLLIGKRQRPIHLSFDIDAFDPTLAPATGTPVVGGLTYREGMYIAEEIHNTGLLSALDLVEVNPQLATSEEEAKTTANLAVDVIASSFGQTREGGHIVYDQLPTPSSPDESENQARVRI

[6] = biological target: T3, Proteasome subunit beta (Trypanosoma cruzi) (UniProt O96673); experiment: Trypanosoma cruzi proteasome chymotrypsin-like activity (TcProtChymo) assay.; note: in the data most compounds retested in dose-response had high values; type: functional; conditions: 9.37 µM
T3 sequence (whole entry): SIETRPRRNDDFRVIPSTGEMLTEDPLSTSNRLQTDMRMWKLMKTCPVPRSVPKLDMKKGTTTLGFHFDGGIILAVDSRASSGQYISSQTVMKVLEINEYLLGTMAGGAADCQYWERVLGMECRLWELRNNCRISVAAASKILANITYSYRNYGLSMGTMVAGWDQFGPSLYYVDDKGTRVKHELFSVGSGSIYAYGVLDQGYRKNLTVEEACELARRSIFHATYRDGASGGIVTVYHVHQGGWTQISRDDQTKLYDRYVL

Homo sapiens = species on record: Homo sapiens; experiment: To identify inhibition of the IFN signalling (Jak-Stat) pathway via expression of an eGFP reporter gene under the control of an IFN-stimulated response element (ISRE) containing MxA promoter.; type: functional; conditions: 30 µM
[7] = biological target: T4, Tyrosyl-tRNA synthetase, putative (Trypanosoma cruzi (strain CL Brener)) (UniProt Q4DSP6); experiment: Trypanosoma cruzi tyrosyl tRNA synthetase (TcYRS) _High Tyrosine SOP; type: functional; conditions: 30 µM; note: in the data most compounds retested in dose-response had high values
T4 sequence (whole entry): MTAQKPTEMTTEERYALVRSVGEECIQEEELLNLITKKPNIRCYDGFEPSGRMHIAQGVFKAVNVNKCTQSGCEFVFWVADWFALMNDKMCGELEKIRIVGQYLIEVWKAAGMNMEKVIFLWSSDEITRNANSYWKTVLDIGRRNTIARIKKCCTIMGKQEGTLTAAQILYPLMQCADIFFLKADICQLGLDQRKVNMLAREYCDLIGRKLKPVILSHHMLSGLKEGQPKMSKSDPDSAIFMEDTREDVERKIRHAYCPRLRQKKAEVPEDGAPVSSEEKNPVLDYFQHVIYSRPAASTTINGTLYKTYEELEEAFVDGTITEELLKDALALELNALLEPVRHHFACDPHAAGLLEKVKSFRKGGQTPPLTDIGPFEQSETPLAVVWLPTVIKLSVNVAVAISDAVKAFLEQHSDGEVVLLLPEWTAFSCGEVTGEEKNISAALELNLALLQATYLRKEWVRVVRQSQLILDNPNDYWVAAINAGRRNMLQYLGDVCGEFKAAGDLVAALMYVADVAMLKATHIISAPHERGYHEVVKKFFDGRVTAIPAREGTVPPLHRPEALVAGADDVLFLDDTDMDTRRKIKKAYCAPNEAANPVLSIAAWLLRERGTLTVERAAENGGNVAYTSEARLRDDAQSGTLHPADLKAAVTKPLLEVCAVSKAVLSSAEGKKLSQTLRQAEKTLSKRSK

[8] = biological target: T4, Tyrosyl-tRNA synthetase, putative (Trypanosoma cruzi (strain CL Brener)); experiment: Trypanosoma cruzi tyrosyl tRNA synthetase (TcYRS) SOP; type: functional; conditions: 30 µM
[9] = biological target: Chromo domain-containing protein 1 (Saccharomyces cerevisiae (strain ATCC 204508 / S288c) (Baker's yeast)) (UniProt P32657); experiment: ScCHD-1 Enzyme Inhibition Assay; type: functional; conditions: 30 µM; note: in the data most compounds retested in dose-response had high values
N/A = experiment: Trypanosoma cruzi proteasome luciferase counter-screen; type: functional; conditions: 9.37 µM

Sequence of Protein translocase subunit SecA (Escherichia coli (strain K12)) (P10408 whole entry): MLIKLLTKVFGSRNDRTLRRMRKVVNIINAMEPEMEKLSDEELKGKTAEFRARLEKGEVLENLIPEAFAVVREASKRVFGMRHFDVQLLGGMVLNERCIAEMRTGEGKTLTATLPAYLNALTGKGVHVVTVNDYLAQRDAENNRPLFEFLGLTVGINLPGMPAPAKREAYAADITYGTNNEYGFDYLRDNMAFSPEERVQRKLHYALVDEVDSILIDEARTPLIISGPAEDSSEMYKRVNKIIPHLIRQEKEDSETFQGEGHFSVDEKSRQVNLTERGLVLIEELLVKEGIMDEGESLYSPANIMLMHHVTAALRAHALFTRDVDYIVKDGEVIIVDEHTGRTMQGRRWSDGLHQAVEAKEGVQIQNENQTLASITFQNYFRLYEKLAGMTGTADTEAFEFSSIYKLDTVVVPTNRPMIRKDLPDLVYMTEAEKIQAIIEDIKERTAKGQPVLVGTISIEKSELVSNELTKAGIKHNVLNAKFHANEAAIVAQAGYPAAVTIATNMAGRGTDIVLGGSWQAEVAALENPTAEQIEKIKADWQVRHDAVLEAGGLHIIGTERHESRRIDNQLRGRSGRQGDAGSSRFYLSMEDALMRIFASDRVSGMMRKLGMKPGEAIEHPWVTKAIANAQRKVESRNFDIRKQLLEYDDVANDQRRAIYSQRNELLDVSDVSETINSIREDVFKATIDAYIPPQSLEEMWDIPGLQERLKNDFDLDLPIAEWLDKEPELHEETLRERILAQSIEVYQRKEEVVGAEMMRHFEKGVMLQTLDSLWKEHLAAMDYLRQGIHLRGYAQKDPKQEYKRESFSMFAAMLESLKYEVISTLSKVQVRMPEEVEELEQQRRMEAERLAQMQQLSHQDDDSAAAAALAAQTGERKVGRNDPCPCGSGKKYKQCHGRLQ
Sequence of Sialic acid-binding Ig-like lectin 9 (Homo sapiens) (Q9Y336 whole entry): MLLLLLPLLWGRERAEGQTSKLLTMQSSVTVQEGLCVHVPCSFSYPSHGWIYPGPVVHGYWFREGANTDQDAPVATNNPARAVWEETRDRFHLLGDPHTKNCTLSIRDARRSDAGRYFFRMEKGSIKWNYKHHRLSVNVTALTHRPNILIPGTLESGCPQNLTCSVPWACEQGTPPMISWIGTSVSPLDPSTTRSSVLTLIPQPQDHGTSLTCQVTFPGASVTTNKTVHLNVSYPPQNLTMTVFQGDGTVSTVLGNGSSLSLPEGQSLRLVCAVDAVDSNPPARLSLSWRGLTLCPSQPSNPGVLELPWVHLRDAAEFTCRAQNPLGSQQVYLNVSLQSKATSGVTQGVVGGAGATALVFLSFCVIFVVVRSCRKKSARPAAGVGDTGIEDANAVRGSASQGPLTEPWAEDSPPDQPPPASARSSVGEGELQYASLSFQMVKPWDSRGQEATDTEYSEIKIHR
Sequence of Chromo domain-containing protein 1 (Saccharomyces cerevisiae (strain ATCC 204508 / S288c) (Baker's yeast)) (P32657 whole entry, the tested form may be a part): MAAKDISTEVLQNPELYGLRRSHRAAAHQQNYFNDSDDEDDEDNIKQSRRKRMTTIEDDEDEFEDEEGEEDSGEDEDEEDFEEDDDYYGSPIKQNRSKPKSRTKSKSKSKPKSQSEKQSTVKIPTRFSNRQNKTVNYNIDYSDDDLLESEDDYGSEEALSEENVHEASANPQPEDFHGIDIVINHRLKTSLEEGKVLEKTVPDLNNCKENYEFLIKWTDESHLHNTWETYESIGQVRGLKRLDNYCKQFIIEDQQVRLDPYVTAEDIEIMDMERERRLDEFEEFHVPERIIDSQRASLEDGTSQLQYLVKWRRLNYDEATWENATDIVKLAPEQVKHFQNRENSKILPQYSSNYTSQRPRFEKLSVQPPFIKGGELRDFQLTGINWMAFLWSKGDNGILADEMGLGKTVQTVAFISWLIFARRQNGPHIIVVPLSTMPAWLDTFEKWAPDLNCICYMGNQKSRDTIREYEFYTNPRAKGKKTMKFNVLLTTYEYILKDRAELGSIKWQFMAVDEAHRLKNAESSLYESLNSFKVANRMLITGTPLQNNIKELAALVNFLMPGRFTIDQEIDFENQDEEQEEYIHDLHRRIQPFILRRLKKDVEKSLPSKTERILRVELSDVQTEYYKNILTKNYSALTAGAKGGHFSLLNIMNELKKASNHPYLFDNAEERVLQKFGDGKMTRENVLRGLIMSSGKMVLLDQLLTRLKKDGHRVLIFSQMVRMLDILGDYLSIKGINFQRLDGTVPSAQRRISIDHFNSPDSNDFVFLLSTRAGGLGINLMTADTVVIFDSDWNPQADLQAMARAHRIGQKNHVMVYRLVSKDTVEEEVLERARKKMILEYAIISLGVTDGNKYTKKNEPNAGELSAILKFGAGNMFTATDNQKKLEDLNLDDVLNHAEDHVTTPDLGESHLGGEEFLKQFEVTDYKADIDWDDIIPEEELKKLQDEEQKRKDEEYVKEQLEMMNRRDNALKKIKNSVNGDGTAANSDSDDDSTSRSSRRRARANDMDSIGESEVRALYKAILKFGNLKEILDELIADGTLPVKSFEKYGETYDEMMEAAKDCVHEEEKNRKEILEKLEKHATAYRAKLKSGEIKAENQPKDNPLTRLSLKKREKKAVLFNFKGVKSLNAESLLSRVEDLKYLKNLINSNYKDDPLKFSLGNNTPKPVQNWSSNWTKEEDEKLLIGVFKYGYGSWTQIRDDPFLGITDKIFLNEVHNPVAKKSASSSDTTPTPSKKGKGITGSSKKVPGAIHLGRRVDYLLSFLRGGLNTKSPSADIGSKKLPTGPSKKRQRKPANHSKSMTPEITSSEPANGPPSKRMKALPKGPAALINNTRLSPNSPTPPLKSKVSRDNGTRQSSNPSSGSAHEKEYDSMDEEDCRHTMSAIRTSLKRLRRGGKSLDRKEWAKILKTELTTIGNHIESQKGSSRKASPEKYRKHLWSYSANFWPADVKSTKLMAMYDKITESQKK

SMILES | Percent Effect [1] [%] | Percent Effect [2] [%] | Percent Effect [3] [%] | Percent Effect [4] [%] | Percent Effect (Trypanosoma cruzi) [%] | Percent Effect ([5]; 33.3 µM) [%] | Percent Effect [6] | Percent Effect (Homo sapiens) [%] | Percent Effect [7] [%] | Percent Effect [8] [%] | Percent Effect [9] [%] | Percent Effect ([5]; 30 µM) [%] | Percent Effect (N/A)
COCc1nc2cc(NCc3ccncc3)ccc2o1 | 6.12 | 54 | -108 | -0.763 | -1.76 | 9.58 | 13.4% | -8.66 | 4.95 | -1.22 | 2.52 | – | –
Cc1nc(C)n(C2CCCN(C(=O)Cc3cccnc3)C2)n1 (centres undefined) | -6.21 | 5.41 | 2.37 | -1.07 | 0.586 | 2.5 | 6.17% | -10.7 | 5.94 | 11 | -2.33 | – | –
COc1ccc(C2=CCN(C(=O)C3CCCN(C(N)=O)C3)CC2)cc1 (centres undefined) | -3.88 | 7.89 | 4.4 | -4.74 | 7.75 | -2.52 | 12.9% | 2.88 | 6.4 | 18.5 | -7.24 | – | –
FC(F)(F)Cn1ccnc1CN1CCOC(Cn2cccn2)C1 (centres undefined) | -5.79 | 6.33 | 6.8 | 1.11 | -2.36 | -1.5 | 1.54% | 13.3 | 1.04 | 15.2 | -6.67 | – | –
CCS(=O)(=O)N1CCO[C@H]2[C@H](OCCCn3cccn3)CC[C@@H]21 | -0.913 | -2.67 | -2.06 | -3.13 | 3.48 | -47.1 | 5.3% | -0.821 | -4.17 | 7.5 | -1.55 | – | –
CC(C)N1CCOCC2(CN(Cc3nccs3)CCO2)C1 (centres undefined) | -5.04 | 20.8 | -4.7 | -3.15 | 2.66 | 0.645 | 16.7% | 3.46 | 9.52 | 14.1 | -7.32 | – | –
Cc1ccc(C)c(C(C(=O)O)N2CCCN(Cc3ccccn3)CC2)c1 (centres undefined) | -6.39 | 5.41 | – | 1.19 | -2.23 | 4.54 | 16.3% | 23.2 | 6.92 | 14.6 | -4.84 | 0.54 | –
COc1cccc(-c2noc(C3CCN(Cc4cccs4)C3)n2)c1 (centres undefined) | 4.18 | 4 | – | -7.16 | -5.33 | 1.77 | 57.3% and 54.2% and 60.1% | 16 | -3.17 | 7.5 | -23.7 | – | 26.2% and 26.8%
Cn1ccc(C(=O)NCc2cccc(CN3CCCC3)c2)cc1=O | -1.76 | 20.8 | – | 0.574 | 2.05 | -6.35 | 19.2% and 18.4% and 34% | -14.3 | 11.8 | 30.6 | -13 | – | 12% and 8.64%
Nc1nc(CCC(=O)N2CCOC(CC3CCCCC3)C2)cs1 (centres undefined) | -7.43 | 0 | – | 6.25 | 11.3 | -2.45 | 3.25% | 10.9 | 9.04 | 19.5 | 5.38 | 3.78 | –
CC1c2ncc(CN3CCN(C)CC3)n2CCN1CC1CC1 (centres undefined) | -1.8 | 18.7 | -6.67 | 5.11 | 5.99 | -54.7 | 6.33% | -3.72 | 6.25 | 17.5 | -8.05 | – | –
CCC(CC)C(=O)N1CCC2(C1)CN(c1ccccc1)C(=O)CN2C (centres undefined) | -1.78 | 3.9 | – | -5.2 | -8.08 | 4.86 | 14.7% | -19.6 | 5.79 | 0 | -2.51 | – | –
CS(=O)(=O)CCC(=O)N1CCC2(CCCN(C3CCOCC3)C2=O)C1 (centres undefined) | 0.12 | 8.22 | -3.26 | 6.39 | 1.19 | -3.19 | 12.6% | -2.62 | 6.25 | 13.6 | -3.06 | – | –
COc1cccc(-c2nc(CNCCn3cccn3)cs2)c1 | -0.562 | -2.56 | – | -1.83 | -5.54 | 2.46 | 59.5% and 60.9% and 43.9% | 37.8 | 4.31 | 6.02 | 1.48 | – | 31.8% and 30.9%
Cc1nc(N)sc1C(=O)N1CCCC(c2nccn2CCCN(C)C)C1 (centres undefined) | -5.86 | 10.8 | – | 10.2 | 7.47 | -3.15 | 13.2% | 7.55 | 11.2 | 9.76 | 95.1 | 9.19 | –
CC(C)CCN(C)C(=O)c1nc(S(C)(=O)=O)n2ccccc12 | -4.72 | 12.8 | – | -6.5 | 5.16 | 1.23 | 2.13% | 0.306 | 6.22 | 10.8 | -1.74 | – | –
